Test results published in PubChem BioAssay (Tox21).
Records with an inconclusive call do not appear. The source made the active and inactive calls. Unless noted, the call rests on the fitted dose curve; in most records, active means well fitted curve in the direction sought with a large enough effect in the repeat runs; inconclusive means weak or mixed curves; inactive means no such curve, though single readings can be large; an effect the other way counts as inactive or inconclusive.

Assays:
[1] = qHTS assay to identify small molecule agonists of the RXR signaling pathway - cell viability counter screen (AID 1159529);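 further: HEK 293T cells carrying an RXR-alpha UAS beta-lactamase reporter; series mostly up to about 77 µM; nearly all actives have a fitted effect of over 50% in size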
In short: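 Tox21 10K compounds were tested for cytotoxicity against GeneBLAzer RXR-alpha HEK 293T cells grown in 2% charcoal-stripped FBS. Exposure lasted 16 hr at 37 C, 5% CO2; viability read by CellTiter-Glo luminescence.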

[2] = qHTS assay to identify small molecule antagonists of the retinoid acid receptor (RAR) signaling pathway - cell viability counter screen (AID 1159551); further: nearly all actives have a fitted effect of over 35% in size
In short: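 C3RL4 RARE-luciferase cells, 1,000/well, incubated overnight, then dosed with compound plus 1 uM retinol (final). After 6 hr at 37 C, viability read by CellTiter-Glo ATP luminescence following 30 min at room temperature.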

[3] = qHTS assay to identify small molecule antagonists of the estrogen related receptor (ERR) signaling pathway - cell viability counter screen (AID 1224818); further: series mostly up to about 46 µM
In short: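 ERR cells, 2,000 per well, compound added after 6 h and incubated 17.5 h at 37 C. Viability read by CellTiter-Fluor fluorescence after a further 30 min at 37 C.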

[4] = qHTS assay to identify small molecule antagonists of the estrogen related receptor signaling pathway with the pleiotropic PPARgamma coactivator (PGC) cell viability counter screen (AID 1224822; further: series mostly up to about 46 µM)
In short: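 PGC/ERR cells rested 6 h, then compound-treated 17.5 h at 37 C. CellTiter-Fluor added for 30 min at 37 C, viability measured by fluorescence intensity.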

[5] = qHTS assay to identify small molecule agonists of the retinoic acid receptor (RAR) signaling pathway (AID 1159553); further: potency means the concentration at half of the fitted maximal effect
In short: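 C3RL4 RARE-luciferase cells were seeded at 1,000/well and grown overnight at 37 C, then exposed to compounds for 6 hr at 37 C, 5% CO2. Luciferase reagent was added and luminescence was read after 30 min at room temperature.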

[6] = qHTS assay to identify small molecule antagonists of the estrogen related receptor (ERR) signaling pathway (AID 1224819;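 further: luminescence from an ERR-driven luciferase reporter measured with One-Glo reagent; series mostly up to about 46 µM; nearly all actives have a fitted effect of over 50% in size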)
In short: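 ERR reporter cell line (NTP) plated at 2,000 cells/well, settled 6 h at 37C/5% CO2, then exposed to LOPAC compounds for 18 h at 37C. One-Glo luciferase luminescence read after 30 min at room temperature.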

[7] = qHTS assay to identify small molecule agonists of the estrogen related receptor (ERR) signaling pathway (AID 1224820)
Source text: National Center for Advancing Translational Sciences [NCATS]
NIH Chemical Genomics Center [NCGC]
U.S. Environmental Protection Agency [EPA]
National Institutes of Environmental Health Sciences [NIEHS]
National Toxicology Program [NTP]
Estrogen related receptors (ERRs), the first orphan nuclear receptors discovered, play an important role in the control of cellular energy metabolism. ERRs are required for high-energy production in response to the environmental challenges. ERR-alpha was also identified as an adverse marker for breast cancer progression; ERR-alpha-positive tumors have a poor prognosis. To screen and to identify environmental compounds that perturb the ERR signaling pathways could provide valuable information for potential therapeutic or preventive measures in the treatment of metabolic disease. For identifying ERR agonists, ERR cell line (provided by NTP) has been used to screen LOPAC library.
The ERR cells were dispensed at 2,000 cells/5 ul/well in 1536-well white plates using a Multidrop dispenser. After the assay plates were incubated at a 37 C/5% CO2 incubator for 6 hours, 23 nL of compounds dissolved in DMSO, positive and negative controls or DMSO only was transferred to the assay plate by a pin tool. The plates were incubated at 37 C for 18 hours. 4 ul/well of One-Glo reagent was added into the assay plates using a Flying Reagent Dispenser. After 30 min incubation at room temperature, the luminescence intensity in the plates was measured using a ViewLux plate reader.

[8] = tested on: estrogen-related receptor alpha (ERRalpha) with PGC-1alpha coactivator, human; experiment: qHTS assay to identify small molecule antagonists of the estrogen related receptor signaling pathway with the pleiotropic PPARgamma coactivator (PGC) (AID 1224821; calls by dose curve;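 further: series mostly up to about 46 µM; lower luminescence signal means antagonism of PGC/ERR signalling; nearly all actives have a fitted effect of over 50% in size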)
In short: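 PGC/ERR reporter cell line, plated 6 h before compound addition, then exposed 18 h at 37 °C. Luciferase activity read by luminescence 30 min after One-Glo addition; decrease indicates antagonism.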

[9] = qHTS assay to identify small molecule agonists of the estrogen related receptor signaling pathway with the pleiotropic PPARgamma coactivator (PGC) (AID 1224823)
In short: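 PGC/ERR reporter cells seeded 6 h, then exposed to compounds (23 nL in DMSO) for 18 h at 37 C. One-Glo luciferase luminescence read after 30 min at room temperature.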

[10] = qHTS assay to identify small molecule antagonists of the retinoic acid receptor (RAR) signaling pathway (AID 1159552; further: nearly all actives have a fitted effect of over 50% in size)
In short: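 Overnight-plated C3RL4 reporter cells get compound, then retinol to 1 uM final; plates sit 6 hr at 37 C, 5% CO2. A luciferase reagent is added and light output recorded after 30 min at room temperature.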
On the % scale 0 is the no-effect control and ±100 the full control effect.

CN1CC(=O)N/C1=N/C(=O)Nc1cccc(Cl)c1
inactive: Potency [1] | outcome [2] | outcome [3] | outcome [4]

O=S(=O)(O)c1cccc2c(S(=O)(=O)O)cccc12
inactive: Potency [1] | outcome [2] | Potency [5]

CCOC(=O)c1cnc2c(cnn2CC)c1NN=C(C)C
inactive: Potency [1] | outcome [2] | outcome [3] | outcome [4]

Nc1c2c(nc3c1CCC3)CCCC2
inactive: Potency [1] | outcome [2] | Potency [5]

COc1c(N2CCNC(C)C2)c(F)cc2c(=O)c(C(=O)O)cn(C3CC3)c12 (stereo not given)
inactive: Potency [1] | outcome [2] | Potency [5]

CCCn1cc[n+](C)c1C
inactive: Potency [1] | outcome [2] | Potency [5]

CC1=NS(=O)(=O)c2cc(Cl)ccc2N1
inactive: Potency [1] | outcome [2] | outcome [3]

CN(C)C(=O)Oc1ccc[n+](C)c1
inactive: Potency [1] | outcome [2] | outcome [3] | outcome [6] | outcome [7] | outcome [8] | outcome [4] | outcome [9]

C[N+]1(CC2COC(c3ccccc3)(c3ccccc3)O2)CCCCC1 (stereo not given)
inactive: activity change, negative = cytotoxicity [1] -2.46% [at 15.8 µM] | activity change, negative = cytotoxicity [2] -0.8% [at 19 µM] | Potency [5]

C[N+]1(C)CCCC(OC(=O)C(O)(c2ccccc2)c2ccccc2)C1 (stereo not given)
inactive: Potency [1] | outcome [2] | Potency [5]

CC(C)NNC(=O)c1ccncc1
inactive: Potency [1] | outcome [2] | outcome [3] | outcome [4]

CNCC(O)c1ccc(O)c(O)c1 (stereo not given)
inactive: Potency [1] | outcome [2] | Potency [5] | outcome [3] | outcome [6] | outcome [7] | outcome [8] | outcome [4] | outcome [9]

CC(C(=O)O)c1cccc(Oc2ccccc2)c1 (stereo not given)
inactive: Potency [1] | outcome [2] | Potency [5]

COc1cc(C(=O)NCc2ccc(OCCN(C)C)cc2)cc(OC)c1OC
inactive: Potency [1] | outcome [2] | Potency [5]

CCCCN1C=CN(C)C1
inactive: activity change, negative = cytotoxicity [1] -11.3% [at 15.8 µM] | activity change, negative = cytotoxicity [2] 1.26% [at 19 µM] | Potency [5]

CC(C)(C)C(=O)Oc1ccc(S(=O)(=O)Nc2ccccc2C(=O)NCC(=O)O)cc1
inactive: Potency [1] | outcome [2] | Potency [5] | outcome [3] | outcome [4]

O=C(O)c1cc(C(=O)O)cc(C(=O)O)c1
inactive: Potency [1] | outcome [2] | Potency [5]

NCCCC(N)(C(=O)O)C(F)F (stereo not given)
inactive: Potency [1] | outcome [2] | Potency [5] | outcome [3] | outcome [4]

COc1cc(-c2ccc(=O)[nH]n2)ccc1OC(F)F
inactive: Potency [1] | outcome [2] | Potency [5]

CC(=O)c1ccccc1[N+](=O)[O-]
inactive: Potency [1] | outcome [2] | Potency [5]

N[C@@H](CCC(=O)O)C(=O)O
inactive: Potency [1] | outcome [2] | outcome [3] | outcome [4]

CC(C)CCCO
inactive: Potency [1] | outcome [2] | Potency [5]

CCN(Cc1ccccc1)c1ccccc1
inactive: Potency [1] | outcome [2] | Potency [5]

CO/N=C(\C(=O)N[C@@H]1C(=O)N2C(C(=O)O)=C(CSc3nc(=O)c(O)nn3C)CS[C@H]12)c1csc(N)n1
inactive: Potency [1] | outcome [2] | Potency [5]

Nc1ccn([C@@H]2O[C@H](CO)[C@@H](O)[C@@H]2O)c(=O)n1
inactive: Potency [1] | outcome [2] | Potency [5] | outcome [3] | outcome [6] | outcome [7] | outcome [8] | outcome [4] | outcome [9]

Cc1ccc(C(=O)c2ccc(CC(=O)O)n2C)cc1
inactive: Potency [1] | outcome [2] | Potency [5]

CN(C)C(=O)Oc1cccc([N+](C)(C)C)c1
inactive: Potency [1] | outcome [2] | Potency [5] | outcome [3] | outcome [4]

FB(F)F
inactive: Potency [1] | outcome [2] | Potency [5]

OCCc1ccccn1
inactive: outcome [2]

C[N+]1(C)[C@@H]2CC(OC(=O)[C@H](CO)c3ccccc3)C[C@H]1[C@@H]1O[C@@H]12 (stereo not given in full)
inactive: Potency [1] | outcome [2] | Potency [5]

NO
inactive: Potency [1] | outcome [2] | Potency [5] | outcome [3] | outcome [4]

CCCCS(=O)(=O)N[C@@H](Cc1ccc(OCCCCC2CCNCC2)cc1)C(=O)O
inactive: Potency [1] | outcome [2] | Potency [5]

CC(N)C12CC3CC(CC(C3)C1)C2 (stereo not given)
inactive: Potency [1] | outcome [2] | Potency [10] | Potency [5]

CN1CCN(c2cc3c(nn2)Oc2ccccc2N3C)CC1
active: Potency [5] 5.8 µM
inactive: activity change, negative = cytotoxicity [1] 1.18% [at 15.8 µM] | activity change, negative = cytotoxicity [2] 0.0499% [at 19 µM] | activity, negative = inhibition [10] 162% [at 19 µM]

CCCc1nn(C)c2c(=O)[nH]c(-c3cc(S(=O)(=O)N4CCN(C)CC4)ccc3OCC)nc12
inactive: outcome [3] | outcome [4]

CC[N+](CC)(CC)CCOc1cccc(OCC[N+](CC)(CC)CC)c1OCC[N+](CC)(CC)CC
inactive: outcome [3] | outcome [4]
